aSyn UTR act – Activators via SNCA 5'UTR binding, MLPCN. alpha-synuclein 5'UTR reporter, activators screen. activity score, % (tested at 7.5 µM), hits read low. 7.1% of 300,000 active; in the data active = activity score below about -60%
Numbers stand for hits; 0 = inactive. A selection follows.

SMILES | aSyn UTR act
Cc1ccc(-c2csc(N3C(=N)SCC3=O)n2)cc1 | -162
O=C(Nc1ccccc1O)c1cc2cc(Br)ccc2oc1=O | -124
Cc1nn(-c2nc3ccccc3s2)c(N)c1-c1ccccc1 | -224
CC(C)c1ccc(NC(=O)[C@@H]2CCC(=O)N2C2OC(=O)c3ccccc32)cc1 (some centres not stated) | -79.3
Cc1cccc(NC(=O)CCCc2ccccc2)c1 | -172
Cc1cccnc1NC(=O)c1sc2ccccc2c1Cl | -70.3
Cn1c(NC(=O)/C=C/c2ccc(Cl)c(Cl)c2)cc(=O)n(C)c1=O | -181
Cc1ccc(OCC(=O)Nc2nnn(C)n2)c(C)c1 | -87
Cc1ccc(NC2=C(Cl)C(=O)OC2OC(C)C)c(C)c1 (configuration not stated) | 0
O=C(N/N=C/c1cc([N+](=O)[O-])ccc1O)c1cccc(NC(=O)c2cccc(Cl)c2)c1 | 0
OC(c1cc(-c2ccc(C(F)(F)F)cc2)nc(C(F)(F)F)c1)C1CCCCN1 (configuration not stated) | 0
CC(=O)c1cccc(NC(=S)NC(=O)c2ccccc2)c1 | -140.6
Cc1ccsc1/C=N\NC(=O)c1cc(C(C)(C)C)[nH]n1 | -138.4
COc1ccc(S(=O)(=O)N2CCN(c3ccccn3)CC2)cc1[N+](=O)[O-] | 0
O=C(Nc1nccs1)c1ccc(-c2ccccc2[N+](=O)[O-])o1 | -134.6
COc1ccc2oc(=N)c(C(=O)Nc3ccccc3Cl)cc2c1 | -209
CCCOc1ccc(/C=N/Nc2ccccc2[N+](=O)[O-])c(O)c1 | 0
COc1cc(/C=C2\C(=N)N3N=CSC3=NC2=O)ccc1OS(=O)(=O)c1ccccc1[N+](=O)[O-] | -74.9
CCn1c(C(=O)OC)cc2c1ccn2-c1ccc(F)cc1 | -157
Cc1ccc(NC(=O)Cc2noc3ccccc23)cc1 | -173
Cc1ccccc1C(=O)N/N=C/c1ccsc1C | -147.5
CCOC(=O)c1c(C)oc2c1c(CN1CCN(C(=O)OCC)CC1)c(O)c1ccccc12 | -205
Cc1cc(NC(=O)CCSc2ccccc2)ccc1Br | -62
O=C(Nc1ccccn1)c1ccc2ccccc2c1O | -143.7
COc1ccc(-c2oc3ccc(N4CCOCC4)cc3c2C#CC2(O)CCCCC2)cc1 | -117.8
SMILES | aSyn UTR act
Cc1occc1C(=O)Nc1cccc2ccccc12 | -172
O=[N+]([O-])c1ccc(N=NNc2ccccc2)cc1 | -139
O=C(/C=C/c1c(F)cccc1Cl)Nc1cccnc1 | -111
O=C(Nc1ccccc1C(=O)Nc1nnc(C(F)(F)F)s1)c1ccccc1 | 0
Cc1cccc2c1-c1sc(C(=O)Nc3cccc([N+](=O)[O-])c3C)cc1CO2 | -72.9
O=C(NCCc1ccc2c(c1)OCCO2)c1ccccc1F | -110.4
CCN(CCn1cccn1)C(=O)c1cc(COc2ccccc2SC)on1 | -90
Cc1ccccc1C(=O)N/N=C/c1cccc2ccccc12 | -71.9
Cc1cc(O)ccc1N/C=C/c1onc(C)c1[N+](=O)[O-] | -109.6
COC(=O)c1ccsc1NC(=O)c1ccc2c(c1)OCCO2 | -97.2
CCc1ccc(CCC(=O)Nc2ccccc2C(=O)O)o1 | -85.4
Cc1ccc(Nc2nnc(SCC3CCCCO3)s2)cc1 (configuration not stated) | -137
CC(C)Sc1nc2ccc(Br)cc2[nH]1 | -120
O=c1oc2ccccc2c2oc3cc(O)c(O)cc3c12 | -83
S=C1NC(c2ccccc2)=NCN1c1ccc(Cl)cc1 | -84.0
Cc1nc(NC(=O)c2csc3ccccc23)sc1C | -141.2
CCOC(=O)c1cccc(S(=O)(=O)N(CCO)Cc2cc3cc(OC)c(OC)cc3[nH]c2=O)c1 | -71.6
O=C(CSc1nnc(-c2ccccc2Br)o1)N1CCOCC1 | -111
COc1ccc(-c2n(CC(=O)OC3CC(C)CCC3C(C)C)c3ccccc3[n+]2C)cc1 (configuration not stated) | 0
Cc1ccc(-n2c(C)nc3c(cnn3-c3ccc(C)c(C)c3)c2=O)cc1C | -100.7
CCc1ccc(C(=O)COC(=O)c2n[nH]c3ccccc23)cc1 | -129
O=C(CCc1nnc(C2(c3ccc(Cl)cc3)CCC2)o1)N1CCCC1 | -72
O=C(COc1ccccc1[N+](=O)[O-])Nc1cccnc1 | -72
Cc1ccc(NC(=O)CCn2nnc3ccccc32)cc1 | -84
C/C(=N\Nc1nc2ccccc2s1)c1ccc2c(c1)OCO2 | -175.5
SMILES | aSyn UTR act
O=C(NCCc1ccccc1)c1ccccc1NC(=O)C1CCCCC1C(=O)O (configuration not stated) | -146
C/C(=N\NC(=O)c1cccc(C)c1O)c1ccc(NC(=O)Cc2ccccc2)cc1 | -74
CC(=O)Nc1ccc(/C=C/c2nc3ccccc3o2)cc1 | -127.8
Cc1cc(C)c2nc3sc(C(=O)N4CCOCC4)c(N)c3cc2c1 | 0
Cc1cc(/C=C(\C#N)C(=O)Nc2ccccc2)c(C)n1-c1cccnc1 | -143
Cc1occc1C(=O)Nc1ccc2c(c1)OCO2 | -144
Cc1ccc(C2/C(=C(\O)c3cnn(-c4ccccc4)c3C)C(=O)C(=O)N2CCN(C)C)o1 (configuration not stated) | -92
Cc1ccc(-c2nc(N=Nc3ccc(O)cc3)n[nH]2)cc1 | -182
O=C(Nc1cccc(F)c1)c1c(O)c2ccccc2[nH]c1=O | -140.5
CN1CCc2c(sc3c2C(=O)NC(c2cn(Cc4ccccc4)c4ccccc24)N3)C1 (configuration not stated) | 0
CSc1ccc(C(=O)/C=C/c2ccc(N)cc2)cc1 | -204
CCOC(=O)c1c(C)[nH]c(C(=O)COC(=O)C2(C)CC2(Cl)Cl)c1C (configuration not stated) | -171
COc1ccc(CN(C(=O)c2cc3ccccc3oc2=O)C2CCCCC2)cc1OC | -64.7
Cc1ccccc1C(=O)Nc1ccc(Br)cn1 | -77
S=C(NN=C1C2CC3CC(C2)CC1C3)Nc1ccccc1 | -70.0
O=C(NC(=S)Nc1ncccn1)c1ccc(F)cc1 | -203
CN(C)CCCNc1cc(-c2ccccc2)nc2cc(-c3cccc(F)c3)nn12 | -62

Screens as filed in PubChem.
